Data on 40 molecules can be found in PubChem BioAssay (EPA / NIEHS).

Active and inactive are the calls of the source. How the source made its calls: active means hit-call score of the fitted dose curve at least 0.9, where 1 is the maximum; inactive means score below 0.9.

A short description of this experiment: ATG_Oct_MLP_CIS: Attagene CIS-FACTORIAL HepG2 Assay for human Octamer-Binding Transcription Factor (Oct) (AID 2282993). The note with it: HepG2 Attagene cis-factorial Oct reporter, mRNA; actives raise or lower the signal. The procedure: ATG_CIS is a cell-based, multiplexed-readout assay that uses HepG2, a human liver cell line, with measurements taken at 24 hours after chemical dosing in a 24-well plate.ATG_Oct_MLP_CIS is one of 52 assay component(s) measured or calculated from the ATG_CIS assay. It is designed to make measurements of mRNA induction, a form of inducible reporter, as detected with fluorescence intensity signals by Reverse transcription polymerase chain reaction (RT-PCR) and Capillary electrophoresis technology.Data from the assay component ATG_Oct_MLP_CIS was analyzed into 1 assay endpoint. This assay endpoint, ATG_Oct_MLP_CIS, was analyzed with bidirectional fitting relative to DMSO as the negative control and baseline of activity. Using a type of inducible reporter, measures of mRNA for gain or loss-of-signal activity can be used to understand the reporter gene at the transcription factor-level as they relate to the gene POU2F1. Furthermore, this assay endpoint can be referred to as a primary readout, because this assay has produced multiple assay endpoints where this one serves a reporter gene function. To generalize the intended target to other relatable targets, this assay endpoint is annotated to the dna binding intended target family, where the subfamily is POU domain protein.
Human liver HepG2 cells are transiently transfected with multiple reporter transcription units (MRTUs) in 6-well plates using FuGene 6 reagent (Roche; 3 ml FuGene/1 mg DNA). The MRTU constructs are regulated by a cis-regulating element (promoter). […] A major difference between the CIS and TRANS system is that in CIS activities of endogenous TFs are measured, whereas the TRANS assay evaluates changes in activities of exogenous, chimeric NR-Gal4 proteins. […] At the end of 24 hour incubation, total RNA was isolated using TriZol reagent (Invitrogen). The isolated RNA is then reverse-transcribed using oligo(dT) primer and Mo-MLV reverse transcriptase (Invitrogen) with DNAse I (Ambion) treatment for 30 min. The one-tenth of the produced cDNA was amplified by PCR using Taq DNA polymerase (Invitrogen) and two reporter sequence-specific primers. The PCR products were fluorescently labeled by primer extension with 6-arboxyfluorescein (6-FAM) 5'-labeled reporter sequence-specific primer (2 min at 95 C, 20 s at 68 C and 10 min at 72 C) and these products were digested with 5U of HpaI (New England Biolabs) for 2h at 37 C. The fragments were purified using Qiaquick PCR columns (Qiagen), analyzed on an ABI 3130xL genetic analyzer (Applied Biosystems) with peak positions identified by using a set of X-rhodamine (ROX)-labeled MapMarker1000 molecular weight standards (BioVentures). The raw capillary electrophoresis data was processed using Attagraph software (Attagene).
As to `COC(Cc1ccccc1)OC`, the call was inactive. On the same count and under the same terms, the value for `CC1=NN(c2ccc(S(=O)(=O)O)cc2)C(=O)C1N=Nc1ccccc1` (stereo not given) was “inactive”; that for `CC(CC(C)C)=NO` was “inactive”; that for `CC(C)c1ccc(O)c(C(C)C)c1` was “inactive”. In the case of `CCCCC(=O)O`, the molecule was called inactive. On the same count and under the same terms, the value for `COC(=O)CC(C)CCC=C(C)C` (stereo not given) was “inactive”. As for `COC(=O)c1ccc(C(=O)OC)c(C(=O)OC)c1`, the result was inactive. `CCCCCC1=CCCC1=O`: the call was inactive. Still for that read-out and setting: then `CCCCCCCCCCCC(=O)OCC`, with “inactive”; and `Cc1c[nH]c(=O)[nH]c1=O`, with “inactive”. The same measure, in the same setting: the value for `CCCc1ccc(O)c(OC)c1` was “inactive”.

Regarding `CC(C)c1cc(C(C)C)cc(C(C)C)c1`, the molecule was called inactive. For the molecule `CC(c1cc(C(C)(C)C)cc(C(C)(C)C)c1O)c1cc(C(C)(C)C)cc(C(C)(C)C)c1O`, the molecule was called inactive. Take `Nc1ccc(C(=O)O)cc1`: the outcome was inactive.

`Cc1cccc(C(C)(C)C)c1O`: the outcome was inactive. The same measure, in the same setting: then `CN(C)c1ccc2nc3ccc(=[N+](C)C)cc-3sc2c1`, with “inactive”.

Take `CC(Cl)COP(=O)(OCC(C)Cl)OCC(C)Cl` (stereo not given): the molecule was called inactive. Same read-out and setting: the value for `CCCCCCCCCCCCCCCCCCOS(=O)(=O)O` was “inactive”; that for `Cc1cc(C)c(C=O)c(C)c1` was “inactive”; that for `CCCCCC(=O)OCC` was “inactive”. Consider `O=C(OCc1ccccc1)c1ccc(O)cc1`, for which the half-maximal activity concentration (AC50) was 125 µM (active). Take `CC(C)(O)Cc1ccccc1`: the call was inactive. Take `CCCC1CCCC(=O)O1` (stereo not given): the molecule was classed as inactive. For the molecule `[Cl][Sc]([Cl])[Cl]`, the outcome was inactive.

Consider `COc1cc(O)c(C(=O)c2ccccc2)cc1S(=O)(=O)O`, for which the molecule was called inactive. Regarding `COc1nccnc1CC(C)C`, the molecule was classed as inactive. Same read-out and setting: then `CCCCc1ccc(Cl)cc1`, with “inactive”; and `[Cl][Eu]([Cl])[Cl]`, with “inactive”; and `C=C(C)C1CC=C(C)C(OC(C)=O)C1` (stereo not given), with “inactive”. On to `C[Si](C)(C)N[Si](C)(C)C`, for which the result was inactive. The same measure, in the same setting: the value for `C=CCOC(=O)c1ccc(C(=O)OCC=C)c(C(=O)OCC=C)c1` was “inactive”; that for `CCC(C)C(=O)OCCc1ccccc1` (stereo not given) was “inactive”.

Turning to `C=Cc1ccc(OC(C)=O)cc1`, the AC50 was 55.4 µM (active). Turning to `O=C(O)C(F)(F)C(F)(F)C(F)(F)C(F)(F)C(=O)O`, the molecule was classed as inactive. Regarding `COc1ccc(C(=O)c2ccccc2)c(O)c1`, the result was inactive. The same measure, in the same setting: then `O=C(O[C@@H]1Cc2c(O)cc(O)cc2O[C@@H]1c1cc(O)c(O)c(O)c1)c1cc(O)c(O)c(O)c1`, with “inactive”.

For `COC(OC)(C(=O)c1ccccc1)c1ccccc1`, the molecule was classed as inactive. As for `CC(CC=O)CC(C)(C)C` (stereo not given), the result was inactive.

`C1CCSC1`: the molecule was classed as inactive.

As for `CC1=CP(=O)(c2ccccc2)CC1` (stereo not given), the molecule was called inactive.

Broadly, the AC50 is the concentration at which the activity in the assay is half-maximal.
